Experimental data: PubChem BioAssay
“And” between values parts separate entries of the source, which are not always exact repeats. Equal entries are not always repeated. Inconclusive results are not listed. The source made the active and inactive calls.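 The calls were made as follows, unless noted: active = differentiation response of at least 50%, scaled between solvent and reference control, from cells with both markers; inactive = the rest.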

Columns and labels:
[1] = rapamycin-like changes in RPL19A-GFP expression – cell-based, S. cerevisiae, multiplex flow cytometry, primary screen (AID 1862; in the data active = percent of DMSO control GFP below about 86%;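 also: lower values mimic rapamycin by blocking the RPL19A rise seen in DMSO cells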); settings: S. cerevisiae RPL19A-GFP strain, flow cytometry fluorescence, 3 h; at 10 µM; stronger effect = lower value
[2] = TOR pathway GLN3 branch reporter MEP2-GFP changes – S. cerevisiae, multiplex flow cytometry, primary screen (AID 1867;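 active = GFP response, as percent of the DMSO control, above the screen-wide mean plus 3 SD, about 139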;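 also: median GFP channel fluorescence of barcode-gated MEP2-GFP cells measured by flow cytometry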); settings: S. cerevisiae MEP2-GFP strain, 3 h, at 10 µM, stronger effect = higher value, 100% means same as DMSO wells
[3] = TOR pathway RTG branch CIT2 reporter changes – S. cerevisiae, GFP fusion, multiplex flow cytometry, primary screen (AID 1870;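 active = percent response above a set limit, the screen-wide mean plus 3 SD, cut at about 130% in these data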;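 also: barcoded CIT2-GFP strain pooled with four other GFP strains with rapamycin as positive control; median GFP fluorescence per well over plate mean of DMSO wells so 100% = DMSO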); settings: S. cerevisiae CIT2-GFP expression, 3 h, at 10 µM, stronger effect = higher value
[4] = TOR pathway LAP4-GFP level changes – S. cerevisiae, multiplex flow cytometry, primary screen (AID 1873;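 active = GFP signal, as percent of the solvent control, above the screen mean plus 3 SD, about 149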); settings: S. cerevisiae LAP4-GFP expression, 3 h, at 10 µM, stronger effect = higher value
[5] = yeast AGP1-GFP level changes, GLN3 branch – cell-based, multiplex flow cytometry, S. cerevisiae, primary screen (AID 1887;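 active = GFP signal above the screen-wide mean plus 3 SD, that is over about 124.5% of the solvent control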;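 also: AGP1-GFP fusion strain of S. cerevisiae within a five-strain barcoded multiplex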); settings: 3 h, at 10 µM, stronger effect = higher value
[6] = reduced mouse 2C T cell binding to pMHC/ICAM-1 vesicles – MLPCN validation set, flow cytometry, LFA-1/ICAM-1 modulator project, pilot screen (AID 2523;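 active = response below a set limit, under 55% cells CD8-positive and vesicle-bound, and CD8 cells' 90th-percentile brightness under 279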;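 as to vesicle binding response: mean PE anti-B7-1 fluorescence of CD8+ cells relative to row control; 100% = QL9-loaded vesicles with DMSO vehicle in the same plate row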); settings: 2C mouse CD8+ T cells, at 7 µM, stronger effect = lower value; double positive events: measured here: CD8+/vesicle+ event percentage
[7] = target: Integrin beta-1 (Homo sapiens) + Integrin alpha-4 (Homo sapiens) (UniProt P13612+P05556); experiment: alpha4beta1 integrin LIBS antibody binding reduction – U937 cells, HUTS-21 mAb, flow cytometry, validation set, VLA-4 allosteric modulator project, pilot screen (AID 2674;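 active = inhibition above 50%, about 3 SD of the validation set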;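 also: antibody binding induced by the VLA-4 ligand LDV present at three times its Kd; 0% = LDV ligand with antibody and no compound and 100% = antibody without LDV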); settings: HUTS-21 LIBS mAb binding, at 6.7 µM, stronger effect = higher value, binding induced by LDV ligand
Sequence of Integrin beta-1 (Homo sapiens) + Integrin alpha-4 (Homo sapiens) (P05556 whole entry, looked up): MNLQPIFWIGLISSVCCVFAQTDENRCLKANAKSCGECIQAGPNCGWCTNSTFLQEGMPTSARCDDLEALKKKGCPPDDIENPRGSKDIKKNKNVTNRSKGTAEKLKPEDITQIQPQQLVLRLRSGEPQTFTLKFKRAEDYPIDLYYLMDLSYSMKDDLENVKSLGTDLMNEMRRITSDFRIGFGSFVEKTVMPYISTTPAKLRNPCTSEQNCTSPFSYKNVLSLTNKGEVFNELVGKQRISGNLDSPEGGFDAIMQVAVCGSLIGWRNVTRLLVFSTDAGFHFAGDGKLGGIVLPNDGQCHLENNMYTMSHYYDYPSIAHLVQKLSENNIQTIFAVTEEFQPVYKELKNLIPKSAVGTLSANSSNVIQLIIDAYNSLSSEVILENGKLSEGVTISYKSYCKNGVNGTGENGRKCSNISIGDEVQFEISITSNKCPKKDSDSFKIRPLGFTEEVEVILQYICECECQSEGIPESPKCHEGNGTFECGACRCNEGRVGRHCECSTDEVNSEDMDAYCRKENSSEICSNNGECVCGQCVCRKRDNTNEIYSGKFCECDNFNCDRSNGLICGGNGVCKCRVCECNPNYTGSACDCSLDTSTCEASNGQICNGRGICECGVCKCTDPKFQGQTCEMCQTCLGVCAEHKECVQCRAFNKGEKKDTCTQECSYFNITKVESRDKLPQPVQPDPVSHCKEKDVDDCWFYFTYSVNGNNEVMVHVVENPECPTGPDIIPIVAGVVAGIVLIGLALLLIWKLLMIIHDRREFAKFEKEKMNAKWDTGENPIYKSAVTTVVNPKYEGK
Sequence of Integrin beta-1 (Homo sapiens) + Integrin alpha-4 (Homo sapiens) (P13612 whole entry, looked up): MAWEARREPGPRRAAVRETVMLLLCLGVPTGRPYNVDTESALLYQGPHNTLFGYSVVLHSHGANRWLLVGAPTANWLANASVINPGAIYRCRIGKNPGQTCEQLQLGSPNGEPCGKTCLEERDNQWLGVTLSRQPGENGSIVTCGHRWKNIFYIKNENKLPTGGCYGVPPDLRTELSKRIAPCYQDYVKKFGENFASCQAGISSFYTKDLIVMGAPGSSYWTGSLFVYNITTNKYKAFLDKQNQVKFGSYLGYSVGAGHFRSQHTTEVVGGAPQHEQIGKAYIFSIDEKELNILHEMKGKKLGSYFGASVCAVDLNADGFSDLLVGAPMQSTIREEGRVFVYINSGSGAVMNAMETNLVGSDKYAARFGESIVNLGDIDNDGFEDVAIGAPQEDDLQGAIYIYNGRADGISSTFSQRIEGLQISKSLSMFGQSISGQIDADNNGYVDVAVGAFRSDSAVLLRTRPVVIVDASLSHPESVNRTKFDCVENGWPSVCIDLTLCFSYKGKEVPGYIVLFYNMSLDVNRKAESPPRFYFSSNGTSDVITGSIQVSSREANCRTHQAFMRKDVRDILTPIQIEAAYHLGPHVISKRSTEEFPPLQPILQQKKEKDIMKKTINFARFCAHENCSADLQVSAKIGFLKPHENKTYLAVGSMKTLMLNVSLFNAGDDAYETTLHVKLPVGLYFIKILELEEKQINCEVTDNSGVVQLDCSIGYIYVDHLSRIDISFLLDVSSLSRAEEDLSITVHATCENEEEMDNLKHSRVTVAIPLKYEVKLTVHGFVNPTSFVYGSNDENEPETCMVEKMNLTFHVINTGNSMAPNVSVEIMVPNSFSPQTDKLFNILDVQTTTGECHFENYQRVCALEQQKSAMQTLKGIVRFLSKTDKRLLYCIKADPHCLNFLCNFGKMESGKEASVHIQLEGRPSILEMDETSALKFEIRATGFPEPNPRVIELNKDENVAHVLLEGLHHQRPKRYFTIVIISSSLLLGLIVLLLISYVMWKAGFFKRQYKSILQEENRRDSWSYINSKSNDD

[8] = calorie-restriction mimetic ROS inhibitors, yeast – validation compound set, pilot screen (AID 2706;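 active = superoxide response below 65% of plate, a cut near 3 SD across the whole screen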;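 also: yeast exposed to compound for one week at 30 degrees C before staining; 100% = mean of all compound wells on the same plate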); settings: S. cerevisiae aging, superoxide DHE fluorescence; at 10 µM; stronger effect = lower value
[9] = target: Beta-adrenergic receptor kinase 1 (Homo sapiens) (UniProt P25098); experiment: GRK2 binders displacing RNA aptamer, biochemical, validation, human GRK2, bead flow cytometry (AID 488806;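 active = aptamer binding inhibition above 30%, about 3 SD of noise from non-fluorescent compounds; inactive = inhibition at or below 30%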); settings: bead-bound GRK2, FAM-aptamer displacement, at 10 µM, stronger effect = higher value
Sequence of Beta-adrenergic receptor kinase 1 (Homo sapiens) (P25098 whole entry, looked up): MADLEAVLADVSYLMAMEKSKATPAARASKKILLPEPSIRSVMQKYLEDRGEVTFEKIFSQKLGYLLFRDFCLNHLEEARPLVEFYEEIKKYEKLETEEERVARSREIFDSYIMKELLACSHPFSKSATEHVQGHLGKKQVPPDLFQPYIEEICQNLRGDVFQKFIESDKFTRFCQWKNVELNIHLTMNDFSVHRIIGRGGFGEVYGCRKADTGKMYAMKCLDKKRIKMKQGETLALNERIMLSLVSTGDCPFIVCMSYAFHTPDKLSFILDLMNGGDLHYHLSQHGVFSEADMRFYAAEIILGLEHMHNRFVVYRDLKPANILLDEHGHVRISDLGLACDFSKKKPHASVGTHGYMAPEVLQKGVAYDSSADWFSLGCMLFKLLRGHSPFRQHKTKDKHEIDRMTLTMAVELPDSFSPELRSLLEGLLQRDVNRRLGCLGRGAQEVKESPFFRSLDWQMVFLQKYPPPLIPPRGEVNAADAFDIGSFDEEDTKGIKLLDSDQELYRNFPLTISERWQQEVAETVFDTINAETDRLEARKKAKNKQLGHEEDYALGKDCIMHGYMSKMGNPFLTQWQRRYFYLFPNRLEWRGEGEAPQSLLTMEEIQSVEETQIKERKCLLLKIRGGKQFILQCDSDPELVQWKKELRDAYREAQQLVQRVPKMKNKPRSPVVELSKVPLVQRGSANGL

[10] = target: Beta-2 adrenergic receptor (Homo sapiens) (UniProt P07550); experiment: agonist-induced loss of surface beta2AR – cell-based, FAP fluorogen, flow cytometry, validation set, pilot screen (AID 504459;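 active = percent response above 42, roughly 3 SD of non-fluorescent test compounds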;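 also: agonist-driven loss of surface beta2AR via internalization measured by FAP dye flow cytometry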); settings: Am2.2-beta2AR cells, at 10 µM, stronger effect = higher value
Sequence of Beta-2 adrenergic receptor (Homo sapiens) (P07550 whole entry, looked up): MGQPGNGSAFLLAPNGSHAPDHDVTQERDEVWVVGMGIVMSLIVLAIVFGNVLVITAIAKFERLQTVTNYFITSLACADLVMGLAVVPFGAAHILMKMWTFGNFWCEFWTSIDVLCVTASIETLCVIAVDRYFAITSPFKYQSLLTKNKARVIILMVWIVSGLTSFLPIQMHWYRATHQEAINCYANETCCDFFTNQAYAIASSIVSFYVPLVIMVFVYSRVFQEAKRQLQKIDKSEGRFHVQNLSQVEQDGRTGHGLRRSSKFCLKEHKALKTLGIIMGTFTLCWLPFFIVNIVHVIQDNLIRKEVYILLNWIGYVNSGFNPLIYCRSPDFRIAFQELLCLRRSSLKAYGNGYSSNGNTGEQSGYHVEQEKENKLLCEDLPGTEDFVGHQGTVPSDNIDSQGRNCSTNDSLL

[11] = target: AP-2 complex subunit beta (Homo sapiens) (UniProt P63010); experiment: beta-arrestin/AP2 interaction blockers – biochemical, validation set, GST-AP2 beads, flow cytometry, pilot screen (AID 504541;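 active = inhibition above 54%, about 3 SD of non-fluorescent compounds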;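 also: AP2 carries R879A mutation and is captured from E. coli lysate; bead-bound FITC arrestin peptide fluorescence measuring arrestin peptide binding to AP2; 0% = DMSO wells and 100% = excess unlabeled arrestin peptide control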); settings: FITC arrestin peptide, at 10 µM, stronger effect = higher value, AP2 beta2 appendage fragment, R879A mutant
Sequence of AP-2 complex subunit beta (Homo sapiens) (P63010 whole entry, looked up, the tested form may be a part, one chain of several): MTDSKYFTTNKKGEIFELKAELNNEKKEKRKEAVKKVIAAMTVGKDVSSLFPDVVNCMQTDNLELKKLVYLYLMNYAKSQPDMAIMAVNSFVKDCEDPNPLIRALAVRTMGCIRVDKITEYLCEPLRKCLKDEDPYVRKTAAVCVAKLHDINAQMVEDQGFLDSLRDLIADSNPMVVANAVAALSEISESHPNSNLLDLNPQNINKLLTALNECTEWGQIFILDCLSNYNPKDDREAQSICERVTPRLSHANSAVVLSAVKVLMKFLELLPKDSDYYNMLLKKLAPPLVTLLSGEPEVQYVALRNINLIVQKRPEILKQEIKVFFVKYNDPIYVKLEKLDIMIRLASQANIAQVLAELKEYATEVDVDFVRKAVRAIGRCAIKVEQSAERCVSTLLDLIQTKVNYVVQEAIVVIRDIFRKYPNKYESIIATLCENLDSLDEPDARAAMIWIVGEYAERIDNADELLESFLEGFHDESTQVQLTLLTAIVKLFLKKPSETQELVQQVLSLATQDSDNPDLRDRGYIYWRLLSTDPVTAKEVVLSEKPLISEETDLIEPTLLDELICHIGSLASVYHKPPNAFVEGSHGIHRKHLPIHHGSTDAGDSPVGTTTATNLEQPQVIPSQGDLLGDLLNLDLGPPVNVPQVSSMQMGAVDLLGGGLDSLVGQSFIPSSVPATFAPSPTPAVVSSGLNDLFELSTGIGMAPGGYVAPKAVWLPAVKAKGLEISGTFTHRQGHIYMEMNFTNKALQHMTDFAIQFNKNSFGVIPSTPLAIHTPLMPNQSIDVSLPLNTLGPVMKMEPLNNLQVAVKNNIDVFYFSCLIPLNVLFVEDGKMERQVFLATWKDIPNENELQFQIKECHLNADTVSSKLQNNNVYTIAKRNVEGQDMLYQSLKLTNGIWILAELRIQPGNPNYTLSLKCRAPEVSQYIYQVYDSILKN

[12] = cytosolic pH regulators acting via V-ATPase – S. cerevisiae, pHLuorin, HTS validation (AID 504600; in the data active = response above about 15%;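 also: plate controls were DMSO for no effect and reference compound for full effect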); settings: V-ATPase proton transport, at 10 µM, stronger effect = higher value
[13] = test system: anti-desmoglein-3 scFv antibody binding to human DSG3; experiment: blockers of pathogenic pemphigus antibody–desmoglein-3 binding – biochemical, validation compound set, bead-based, flow cytometry, pilot screen (AID 588368;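 active = binding below the plate cutoff, the plate median minus 3 SD, with a reading above zero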;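 also: signal is the median channel fluorescence of bead-bound GFP antibody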); settings: Protein G beads, DSG3-Fc, scFv-GFP binding, at 10 µM, stronger effect = lower value
[14] = Nile Red efflux blockade in pump-expressing yeast – validation compound set, multiplex, phenotypic, pilot screen (AID 588506;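 active = efflux inhibition above 0.42, the validation set average plus 4 SD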;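 also: Nile Red retained in cells so higher fluorescence means more efflux inhibition; 0 = negative control wells and 1 = enniatin B 25 µM full block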); settings: S. cerevisiae pump-expressing triplex, Nile Red efflux flow cytometry; at 10 µM; stronger effect = higher value; the pumps come from Candida albicans
[15] = target: ATP-binding cassette sub-family B member 6 (Homo sapiens) (UniProt Q9NP58); experiment: blockers of ABCB6-driven porphyrin uptake – K562-ABCB6 cells, flow cytometry, validation set, pilot screen (AID 588550;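 active = inhibition above the screen-wide mean plus 3 SD, about 51%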;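 also: 0% = DMSO wells and 100% = benzethonium chloride 70 µM positive control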); settings: K562-ABCB6 porphyrin accumulation, 1 h, at 10 µM, stronger effect = higher value
Sequence of ATP-binding cassette sub-family B member 6 (Homo sapiens) (Q9NP58 whole entry, looked up): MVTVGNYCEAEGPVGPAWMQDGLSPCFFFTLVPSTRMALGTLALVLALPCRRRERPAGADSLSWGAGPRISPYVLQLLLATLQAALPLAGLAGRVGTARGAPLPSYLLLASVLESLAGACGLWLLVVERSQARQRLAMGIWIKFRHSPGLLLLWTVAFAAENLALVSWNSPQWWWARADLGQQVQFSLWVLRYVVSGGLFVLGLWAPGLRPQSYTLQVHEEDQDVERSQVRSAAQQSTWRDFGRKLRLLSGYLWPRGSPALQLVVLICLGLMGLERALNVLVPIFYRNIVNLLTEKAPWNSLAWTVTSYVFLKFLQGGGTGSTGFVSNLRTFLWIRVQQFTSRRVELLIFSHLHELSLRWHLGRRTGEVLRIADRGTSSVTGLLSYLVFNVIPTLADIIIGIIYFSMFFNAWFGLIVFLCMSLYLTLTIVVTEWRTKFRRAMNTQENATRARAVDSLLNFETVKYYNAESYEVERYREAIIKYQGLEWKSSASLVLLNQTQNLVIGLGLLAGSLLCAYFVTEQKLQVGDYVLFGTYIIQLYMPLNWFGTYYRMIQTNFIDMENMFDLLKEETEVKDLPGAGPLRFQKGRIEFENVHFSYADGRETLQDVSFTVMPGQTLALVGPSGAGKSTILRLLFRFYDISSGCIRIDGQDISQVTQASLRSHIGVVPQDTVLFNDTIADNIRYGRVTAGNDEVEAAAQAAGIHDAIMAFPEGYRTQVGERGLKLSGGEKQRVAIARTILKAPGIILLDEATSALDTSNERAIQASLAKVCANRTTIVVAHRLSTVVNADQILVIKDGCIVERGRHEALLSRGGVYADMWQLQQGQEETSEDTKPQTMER

[16] = AML differentiation inducers, ER-HoxA9 marrow cells – cell-based, GFP/MAC1 double positive, flow cytometry, validation set, primary screen (AID 588685); settings: stronger effect = higher value, normalized: vehicle 0, fulvestrant 100;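 also: compound exposure lasts four days before antibody staining and flow analysis; 0% = DMSO wells and 100% = 5 µM fulvestrant positive control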

CSCCC1NC2(C(=O)Nc3ccc(Cl)cc32)[C@@H]2C(=O)N(C3CCCC3)C(=O)[C@H]12 (stereo not given in full)
59.4%: double positive events [6]
inactive: percent of DMSO control GFP [1] 101% | GFP response vs DMSO [2] 109% | percent response of DMSO control [3] 103% | GFP response vs DMSO [4] 102% | GFP response, % of DMSO [5] 98.9% | vesicle binding response [6] 121% | inhibition [7] -37.3% | superoxide response (% of plate) [8] 94.5% | aptamer binding inhibition [9] 6% | response [10] -27.1% | inhibition [11] -6.32% | response [12] 1.16% | binding (% of control) [13] 109% | efflux inhibition (fraction of control) [14] -0.29 | inhibition [15] -10% | differentiation response [16] 1.28%

CN1[C@@H]2CC(OC(=O)[C@H](CO)c3ccccc3)C[C@H]1[C@@H]1O[C@@H]12 (stereo not given in full)
62.9% and 62.1%: double positive events [6]
inactive: percent of DMSO control GFP [1] 107% and 99.1% | GFP response vs DMSO [2] 101% and 115% | percent response of DMSO control [3] 109% and 93.9% | GFP response vs DMSO [4] 109% and 117% | GFP response, % of DMSO [5] 114% and 103% | vesicle binding response [6] 177% and 215% | inhibition [7] 0.25% and 6.4% | superoxide response (% of plate) [8] 99.8% and 101% | aptamer binding inhibition [9] -1% and 3% | response [10] -2.34% and -12.4% | inhibition [11] 14.7% and 37.8% | response [12] -8.23% and -3.95% | binding (% of control) [13] 101% and 98.7% | efflux inhibition (fraction of control) [14] -0.26 and -0.1 | inhibition [15] -10% and 4% | differentiation response [16] -3.11% and -2.4%

COc1ccccc1OS(=O)(=O)c1ccc(NC(C)=O)cc1
57.8%: double positive events [6]
inactive: percent of DMSO control GFP [1] 87.1% | GFP response vs DMSO [2] 123% | percent response of DMSO control [3] 101% | GFP response vs DMSO [4] 82.5% | GFP response, % of DMSO [5] 103% | vesicle binding response [6] 65.7% | inhibition [7] 10.3% | superoxide response (% of plate) [8] 97% | aptamer binding inhibition [9] 2% | response [10] -16.4% | inhibition [11] -11.8% | response [12] -0.65% | binding (% of control) [13] 101% | efflux inhibition (fraction of control) [14] -0.35 | inhibition [15] 4% | differentiation response [16] -4.09%

CC(C)=CCC/C(C)=C/CC/C(C)=C/CC/C(C)=C/CC1=C(C)C(=O)c2ccccc2C1=O
inactive: percent of DMSO control GFP [1] 98.2% | GFP response vs DMSO [2] 105% | percent response of DMSO control [3] 101% | GFP response vs DMSO [4] 121% | GFP response, % of DMSO [5] 116% | vesicle binding response [6] 205% | inhibition [7] -7.08% | superoxide response (% of plate) [8] 102% | aptamer binding inhibition [9] 2% | response [10] -16% | inhibition [11] -12.1% | response [12] -1.04% | binding (% of control) [13] 99.2% | efflux inhibition (fraction of control) [14] -0.09 | inhibition [15] -4% | differentiation response [16] -6.96%
58.9%: double positive events [6]

CN(C)CCC(c1ccc(Cl)cc1)c1ccccn1 (stereo not given)
56.3%: double positive events [6]
active: response [12] 18.1%
inactive: percent of DMSO control GFP [1] 99% | GFP response vs DMSO [2] 120% | percent response of DMSO control [3] 108% | GFP response vs DMSO [4] 78.7% | GFP response, % of DMSO [5] 87.5% | vesicle binding response [6] 215% | inhibition [7] -7.12% | superoxide response (% of plate) [8] 94% | aptamer binding inhibition [9] -7% | response [10] -9.09% | inhibition [11] 4.35% | binding (% of control) [13] 107% | efflux inhibition (fraction of control) [14] 0.05 | inhibition [15] 7% | differentiation response [16] 37.7%

O=C1C2CC=C(Cl)CC2C(=O)N1CCc1c[nH]c2ccccc12 (stereo not given)
55.5%: double positive events [6]
inactive: percent of DMSO control GFP [1] 90.2% | GFP response vs DMSO [2] 108% | percent response of DMSO control [3] 104% | GFP response vs DMSO [4] 80.9% | GFP response, % of DMSO [5] 97.5% | vesicle binding response [6] 129% | inhibition [7] 16.2% | superoxide response (% of plate) [8] 114% | aptamer binding inhibition [9] 8% | response [10] -5.28% | inhibition [11] 0.6% | response [12] -1.1% | binding (% of control) [13] 103% | efflux inhibition (fraction of control) [14] 0.09 | inhibition [15] 12% | differentiation response [16] -12.3%

CC1(C)C(=O)OC(C(=O)c2ccc(Cl)cc2)C(C)(C)C1=O (stereo not given)
66.1%: double positive events [6]
inactive: percent of DMSO control GFP [1] 103% | GFP response vs DMSO [2] 90.9% | percent response of DMSO control [3] 107% | GFP response vs DMSO [4] 97.3% | GFP response, % of DMSO [5] 103% | vesicle binding response [6] 261% | inhibition [7] -11.9% | superoxide response (% of plate) [8] 104% | aptamer binding inhibition [9] 2% | response [10] -5.23% | inhibition [11] -10.6% | response [12] -4.25% | binding (% of control) [13] 99.3% | efflux inhibition (fraction of control) [14] -0.01 | inhibition [15] -4% | differentiation response [16] -4.64%

COc1ccc(NC(=S)N2CCN(CCN3C(=O)c4cccc5cccc(c45)C3=O)CC2)cc1
59.1%: double positive events [6]
inactive: percent of DMSO control GFP [1] 101% | GFP response vs DMSO [2] 129% | percent response of DMSO control [3] 104% | GFP response vs DMSO [4] 90.2% | GFP response, % of DMSO [5] 91.9% | vesicle binding response [6] 31.6% | inhibition [7] -6.15% | superoxide response (% of plate) [8] 86.5% | aptamer binding inhibition [9] 0% | response [10] -4.94% | inhibition [11] 24.4% | response [12] -0.62% | binding (% of control) [13] 105% | efflux inhibition (fraction of control) [14] 0.34 | inhibition [15] 9% | differentiation response [16] 18%

CCNC(=O)C12CCC(C)(C(=O)O1)C2(C)C (stereo not given)
60.6%: double positive events [6]
inactive: percent of DMSO control GFP [1] 105% | GFP response vs DMSO [2] 102% | percent response of DMSO control [3] 102% | GFP response vs DMSO [4] 95.8% | GFP response, % of DMSO [5] 101% | vesicle binding response [6] 120% | inhibition [7] 8.28% | superoxide response (% of plate) [8] 105% | aptamer binding inhibition [9] 2% | response [10] 6.09% | inhibition [11] 6.39% | response [12] 2.81% | binding (% of control) [13] 95.7% | efflux inhibition (fraction of control) [14] -0.54 | inhibition [15] 7% | differentiation response [16] 1.17%

CCCc1c(OCCCCc2nn[nH]n2)ccc(C(C)=O)c1O
inactive: percent of DMSO control GFP [1] 107% | GFP response vs DMSO [2] 107% | percent response of DMSO control [3] 104% | GFP response vs DMSO [4] 111% | GFP response, % of DMSO [5] 112% | vesicle binding response [6] 197% | inhibition [7] -13.2% | superoxide response (% of plate) [8] 115% | aptamer binding inhibition [9] -5% | response [10] 8.37% | inhibition [11] -8.69% | response [12] -6.13% | binding (% of control) [13] 105% | efflux inhibition (fraction of control) [14] -0.16 | inhibition [15] -13% | differentiation response [16] 2.74%
62.8%: double positive events [6]
